Source: PubChem BioAssay AID1159580 (chemical genetic matrix, 2015)
Hit rate of the full screen: of about 5,500 compounds, about 2,000 (36%) were called active. Roughly 18% stayed inconclusive and do not appear here. Cut-off read from the data, not from the text of the source: active = normalized growth mostly below about 0.91 (no sharp cut-off); inconclusive = no clear call, values can overlap the other calls; inactive = mostly above about 0.92. The list shows a part of the results.

Assay: chemical genetic growth profiling, strain panel (AID 1159580);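 note: tested at 20 µM; growth read once vehicle control cultures reached saturation at 30 °C; 1 = growth at the plate median or of vehicle wells; lower values mean less growth of the strain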
Conditions: growth OD

Measured: normalized growth

COc1cc(-c2coc3cc(OCc4ccccc4)c(OC)c(O)c3c2=O)cc(OCc2ccccc2)c1OC
inactive: S. cerevisiae deletion strains, locus YAL013W, strain DEP1, hits give low values 1.04 | S. cerevisiae deletion strains, locus YBR021W, strain FUR4, hits give low values 1.01 | S. cerevisiae deletion strains, locus YBR229C, strain ROT2, hits give low values 0.995 | S. cerevisiae deletion strains, locus YCL029C, strain bik1, hits give low values 0.981 | S. cerevisiae deletion strains, locus YDL035C, strain GPR1, hits give low values 1.03 | S. cerevisiae deletion strains, locus YDL074C, strain BRE1, hits give low values 1.02 | S. cerevisiae deletion strains, locus YDL101C, strain DUN1, hits give low values 0.99 | S. cerevisiae deletion strains, locus YDL185W, strain tfp1, hits give low values 0.989 | S. cerevisiae deletion strains, locus YDL192W, strain arf1, hits give low values 0.981 | S. cerevisiae deletion strains, locus YDR101C, strain arx1, hits give low values 0.991 | S. cerevisiae deletion strains, locus YDR150W, strain NUM1, hits give low values 1.01 | S. cerevisiae deletion strains, locus YDR162C, strain NBP2, hits give low values 1.02 | S. cerevisiae deletion strains, locus YDR318W, strain mcm21, hits give low values 0.992 | S. cerevisiae deletion strains, locus YDR388W, hits give low values 0.981 | S. cerevisiae deletion strains, locus YDR502C, strain sam2, hits give low values 0.991 | S. cerevisiae deletion strains, locus YEL061C, strain CIN8, hits give low values 1.01 | S. cerevisiae deletion strains, locus YER110C, hits give low values 0.974 | S. cerevisiae deletion strains, locus YER155C, strain BEM2, hits give low values 0.999 | S. cerevisiae deletion strains, locus YER167W, strain BCK2, hits give low values 1 | S. cerevisiae deletion strains, locus YGL078C, strain dbp3, hits give low values 0.988 | S. cerevisiae deletion strains, locus YGL086W, strain mad1, hits give low values 0.975 | S. cerevisiae deletion strains, locus YGL248W, strain PDE1, hits give low values 0.973 | S. cerevisiae deletion strains, locus YGR078C, strain PAC10, hits give low values 1 | S. cerevisiae deletion strains, locus YGR135W, strain pre9, hits give low values 0.986 | S. cerevisiae deletion strains, locus YGR229C, strain SMI1, hits give low values 1.04 | S. cerevisiae deletion strains, locus YGR252W, strain gcn5, hits give low values 1.07 | S. cerevisiae deletion strains, locus YHR030C, strain SLT2, hits give low values 0.989 | S. cerevisiae deletion strains, locus YHR079C, strain IRE1 (second series), hits give low values 0.98 | S. cerevisiae deletion strains, locus YHR094C, strain hxt1, hits give low values 0.978 | S. cerevisiae deletion strains, locus YHR129C, strain ARP1, hits give low values 0.986 | S. cerevisiae deletion strains, locus YHR200W, strain rpn10, hits give low values 0.988 | S. cerevisiae deletion strains, locus YIL066C, strain RNR3, hits give low values 0.982 | S. cerevisiae deletion strains, locus YIL073C, strain SPO22, hits give low values 0.969 | S. cerevisiae deletion strains, locus YIL125W, strain kgd1, hits give low values 0.984 | S. cerevisiae deletion strains, locus YIR030C, strain dcg1, hits give low values 0.988 | S. cerevisiae deletion strains, locus YJL095W, strain BCK1, hits give low values 0.972 | S. cerevisiae deletion strains, locus YJL134W, strain LCB3, hits give low values 0.993 | S. cerevisiae deletion strains, locus YJL168C, strain set2, hits give low values 0.977 | S. cerevisiae deletion strains, locus YJL187C, strain SWE1 (second series), hits give low values 0.968 | S. cerevisiae deletion strains, locus YJR043C, strain POL32, hits give low values 1.04 | S. cerevisiae deletion strains, locus YJR075W, strain HOC1, hits give low values 1.01 | S. cerevisiae deletion strains, locus YKL009W, strain mrt4, hits give low values 0.968 | S. cerevisiae deletion strains, locus YKL068W, hits give low values 0.992 | S. cerevisiae deletion strains, locus YKL085W, strain MDH1 (second series), hits give low values 1.03 | S. cerevisiae deletion strains, locus YKL085W, strain MDH1, hits give low values 1.03 | S. cerevisiae deletion strains, locus YKL190W, strain CNB1, hits give low values 1.01 | S. cerevisiae deletion strains, locus YKR001C, strain vps1, hits give low values 0.964 | S. cerevisiae deletion strains, locus YLR039C, strain RIC1, hits give low values 1.05 | S. cerevisiae deletion strains, locus YLR058C, strain SHM2, hits give low values 0.989 | S. cerevisiae deletion strains, locus YLR102C, strain apc9, hits give low values 0.98 | S. cerevisiae deletion strains, locus YLR262C, strain YPT6, hits give low values 1.08 | S. cerevisiae deletion strains, locus YLR268W, strain sec22, hits give low values 0.967 | S. cerevisiae deletion strains, locus YLR330W, strain CHS5, hits give low values 0.994 | S. cerevisiae deletion strains, locus YLR342W, strain FKS1 (second series), hits give low values 1.02 | S. cerevisiae deletion strains, locus YLR371W, strain rom2, hits give low values 0.97 | S. cerevisiae deletion strains, locus YLR418C, strain cdc73, hits give low values 0.983 | S. cerevisiae deletion strains, locus YML016C, strain PPZ1, hits give low values 0.991 | S. cerevisiae deletion strains, locus YML032C, strain rad52, hits give low values 1 | S. cerevisiae deletion strains, locus YML124C, strain tub3, hits give low values 0.983 | S. cerevisiae deletion strains, locus YMR078C, strain ctf18, hits give low values 0.975 | S. cerevisiae deletion strains, locus YMR223W, strain ubp8, hits give low values 0.99 | S. cerevisiae deletion strains, locus YMR307W, strain GAS1, hits give low values 1.12 | S. cerevisiae deletion strains, locus YNL067W, strain RPL9B, hits give low values 0.984 | S. cerevisiae deletion strains, locus YNL233W, strain BNI4, hits give low values 0.977 | S. cerevisiae deletion strains, locus YNL250W, strain rad50, hits give low values 0.971 | S. cerevisiae deletion strains, locus YNL271C, strain bni1, hits give low values 0.981 | S. cerevisiae deletion strains, locus YNL298W, strain CLA4, hits give low values 0.982 | S. cerevisiae deletion strains, locus YNL307C, strain MCK1, hits give low values 0.969 | S. cerevisiae deletion strains, locus YNL322C, strain KRE1, hits give low values 0.999 | S. cerevisiae deletion strains, locus YNR052C, strain pop2, hits give low values 0.991 | S. cerevisiae deletion strains, locus YOL006C, strain TOP1, hits give low values 0.936 | S. cerevisiae deletion strains, locus YOL012C, strain htz1 0.883 | S. cerevisiae deletion strains, locus YOL147C, strain pex11, hits give low values 0.989 | S. cerevisiae deletion strains, locus YOR061W, strain CKA2, hits give low values 0.989 | S. cerevisiae deletion strains, locus YOR069W, strain VPS5, hits give low values 0.99 | S. cerevisiae deletion strains, locus YOR136W, strain idh2, hits give low values 0.98 | S. cerevisiae deletion strains, locus YOR144C, strain elg1, hits give low values 1 | S. cerevisiae deletion strains, locus YOR184W, strain ser1, hits give low values 0.979 | S. cerevisiae deletion strains, locus YOR316C, strain cot1, hits give low values 0.981 | S. cerevisiae deletion strains, locus YPL055C, strain LGE1, hits give low values 0.987 | S. cerevisiae deletion strains, locus YPR119W, strain clb2, hits give low values 0.981 | S. cerevisiae deletion strains, locus YPR141C, strain kar3, hits give low values 0.963 | S. cerevisiae deletion strains, locus YPR163C, strain tif3, hits give low values 0.989 | S. cerevisiae deletion strains, locus YPR167C, strain met16, hits give low values 0.988 | S. cerevisiae deletion strains, strain wtn01, hits give low values 0.981 | S. cerevisiae strains, strain wild type, hits give low values 1
